The values below come from the supplement of paper PMC6992640.

The test system of this experiment is HCI01 (cells of a triple-negative basal-like breast cancer xenograft). Description: cell viability of combination (% of vehicle); higher = less cytotoxic. Conditions: 1 µM; 72 h; partner dose: 10 nM. How it is done:
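PDX cells were treated for 72 h with each drug at 1 µM plus afatinib (10 nM; 1 µM for WHIM30). Luciferase viability is expressed as percent of vehicle.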
For the compound `C=CC(=O)N1CCC(Oc2cc3c(Nc4ccc(Cl)c(Cl)c4F)ncnc3cc2OC)CC1` [Poziotinib] + CN(C)C/C=C/C(=O)Nc1cc2c(Nc3ccc(F)c(Cl)c3)ncnc2cc1O[C@H]1CCOC1 [Afatinib], the “cell viability of combination” value amounted to 42.9.
The value for `CS(=O)(=O)CCNCc1ccc(-c2ccc3ncnc(Nc4ccc(OCc5cccc(F)c5)c(Cl)c4)c3c2)o1.Cc1ccc(S(=O)(=O)O)cc1.Cc1ccc(S(=O)(=O)O)cc1` [Lapatinib Ditosylate] + CN(C)C/C=C/C(=O)Nc1cc2c(Nc3ccc(F)c(Cl)c3)ncnc2cc1O[C@H]1CCOC1 [Afatinib] was 41.6.
Turning to `CCOc1cc2ncc(C#N)c(Nc3ccc(F)c(Cl)c3)c2cc1NC(=O)C=CCN(C)C` [Pelitinib (EKB-569)] + CN(C)C/C=C/C(=O)Nc1cc2c(Nc3ccc(F)c(Cl)c3)ncnc2cc1O[C@H]1CCOC1 [Afatinib], the “cell viability of combination” value worked out at 72.1.
In the case of `COc1cc(Nc2c(C#N)cnc3cc(OCCCN4CCN(C)CC4)c(OC)cc23)c(Cl)cc1Cl` [Bosutinib (SKI-606)] + CN(C)C/C=C/C(=O)Nc1cc2c(Nc3ccc(F)c(Cl)c3)ncnc2cc1O[C@H]1CCOC1 [Afatinib] it was 40.3; in that of `CC(C)CC(NC(=O)C(CCc1ccccc1)NC(=O)CN1CCOCC1)C(=O)NC(Cc1ccccc1)C(=O)NC(CC(C)C)C(=O)C1(C)CO1` (stereo not given) [Carfilzomib (PR-171)] + CN(C)C/C=C/C(=O)Nc1cc2c(Nc3ccc(F)c(Cl)c3)ncnc2cc1O[C@H]1CCOC1 [Afatinib], 17.5.
